PrPC TRFRET = inhibitors of human cell surface prion protein PrPC, primary screen, cell-based, TR-FRET; Major prion protein (Homo sapiens), P04156; TR-FRET read-out; inhibition, % at 13.8 µM; 0.43% of 370,000 active; in the data active = inhibition above about 24%; note: 0% = median of the test wells and 100% = reference compound wells
RN4220 kill = growth inhibition of S. aureus RN4220, primary screen, OD600. 16 h. inhibition, % (test concentration not listed). 0.33% of 330,000 active; in the data active = inhibition above about 85%;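 note: plate controls were untreated cells for no effect and reference antibiotic for full effect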
CCHFV vOTU inh = CCHFV vOTU protease inhibitors, primary screen, biochemical, Pep-AMC substrate, fluorescence. AID 651958, 2012. 0.55% of 370,000 active. inhibition, % at 11.5 µM; in the data active = inhibition above about 30%; note: 0% = vehicle wells with enzyme and 100% = no enzyme wells
PfHsp40 rescue = rescue of yeast from PfHsp40 toxicity, primary screen, S. cerevisiae, ATP luminescence. AID 504582, 2011. growth rescue, % at 12.5 µM. 0.68% of 340,000 active. S. cerevisiae expressing PfHsp40, growth rescue; in the data active = growth rescue above about 28%, passing the limit was not always enough;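 note: yeast W303a lacking pdr1 and pdr3 grown in galactose medium; growth measured after three days at 30 °C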
ugtP null kill = growth inhibition of ugtP-null S. aureus, primary screen, RN4220 ugtP deletion, OD600. 16 h. growth inhibition, % (concentration not given with the values). 0.54% of 330,000 active; in the data active = growth inhibition above about 68%;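 note: plate controls were untreated wells for no effect and antibiotic for full effect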
PrP UTR inh = inhibition of PrP 5' UTR reporter expression; cell-based PrP 5' UTR mRNA reporter, plate reader; inhibition, % (concentration not given with the values); 0.35% of 340,000 active; AID 488862, 2010; in the data active = inhibition above about 52%; note: 0 = median of the neutral control wells
* = called active by the depositor. A selection: hits, their analogues and other compounds. The true share with any hit is near 2.1%.

For Cn1c(COc2cccc3ccccc23)nnc1SCC(=O)OC1CCCCC1 the results were PrPC TRFRET 17, RN4220 kill 97*, CCHFV vOTU inh -2, PfHsp40 rescue -1, ugtP null kill 92* and PrP UTR inh -8.
For COc1cc(OC)cc(C(=O)NC(C(=O)OCC(=O)Nc2ccc(C(N)=O)cc2)C(C)C)c1 (stereo unspecified) the results were RN4220 kill 2 and ugtP null kill -1.
`Cc1ccc(C(=O)NC(=Cc2cccs2)C(=O)NCCCn2ccnc2)cc1C` gave RN4220 kill 3 and ugtP null kill 9.
`O=C(NN=Cc1ccncc1)c1cc2ccccc2o1` gave RN4220 kill 1 and ugtP null kill -14.
For CCOC1OC(C(N)=O)=CC(c2coc3ccccc3c2=O)C1CCCO (stereo unspecified) the results were RN4220 kill 9 and ugtP null kill 1.
COc1cc(CCN2C(=O)NC(CCc3ccccc3)C(C(C)=O)=C2C)cc(OC)c1OC (stereo unspecified) was read as RN4220 kill 7 and ugtP null kill 7.
For O=C(NC1CCCCC1)C(c1ccnc2ccccc12)N1CCc2ccccc2C1 (stereo unspecified) the results were PrPC TRFRET -6 and CCHFV vOTU inh 76*.
For COc1ccc(NC(=O)Nc2ccc3c(c2)C(=O)N(C(C)CO)CC(C)C(CN(C)C(=O)Nc2c(C)noc2C)O3)cc1 (stereo unspecified) the results were RN4220 kill 5 and ugtP null kill -8.
For COc1cc(C=NN2CCN(Cc3ccccc3)CC2)cc(OC)c1OC(C)=O the results were RN4220 kill 3 and ugtP null kill 12.
`CC(C)=CCc1c(-c2ccc(O)cc2O)oc2cc3c(c(O)c2c1=O)C=CC(C)(C)O3` gave RN4220 kill 96* and ugtP null kill 97*.
`COc1ccc(-c2noc(-c3ccccc3-c3ccccc3)n2)cc1` gave PrPC TRFRET 1, RN4220 kill -3, CCHFV vOTU inh 5, PfHsp40 rescue 1, ugtP null kill 88* and PrP UTR inh -13.
CC(C)N1CCN(c2ccc(OC[C@H]3CO[C@](Cn4cncn4)(c4ccc(Cl)cc4Cl)O3)cc2)CC1 was read as PrPC TRFRET -20, CCHFV vOTU inh -4, PfHsp40 rescue 222* and PrP UTR inh 53.
`COc1ccccc1C1C(C(=O)c2cc3ccccc3o2)=C(O)C(=O)N1CCN(C)C` (stereo unspecified) gave PrPC TRFRET -3, RN4220 kill 1, CCHFV vOTU inh 11, PfHsp40 rescue -1, ugtP null kill -2 and PrP UTR inh -17.
c1ccc(-c2c(-c3ccccc3)n(Cc3ccco3)c3ncnc(NCCCn4ccnc4)c23)cc1 was read as PrPC TRFRET -10, RN4220 kill 18, CCHFV vOTU inh 5, PfHsp40 rescue 148*, ugtP null kill 30 and PrP UTR inh 6.
S=C(NCCCCc1ccccc1)NCc1ccccc1 was read as PrPC TRFRET 7, RN4220 kill -6, CCHFV vOTU inh 15, PfHsp40 rescue 55*, ugtP null kill 7 and PrP UTR inh 2.
For c1ccc2c(CC3CNCCN3CC3CCCCC3)cccc2c1 (stereo unspecified) the results were RN4220 kill -12 and ugtP null kill -36.
CCOc1ccc2nc(SCC(=O)N3CCCc4ccccc43)sc2c1 was read as PrPC TRFRET 1, RN4220 kill 5, CCHFV vOTU inh 4, PfHsp40 rescue 5, ugtP null kill 85* and PrP UTR inh -10.
For O=C(Nc1ccc(Cl)cc1C(=O)Nc1ccc(Br)cn1)c1ccco1 the results were PrPC TRFRET 7, RN4220 kill 3, CCHFV vOTU inh 22, PfHsp40 rescue 270*, ugtP null kill -18 and PrP UTR inh -40.

Compound activity from PubChem.
